Holding throughout (test): NCI-60 one-dose screen, 48 h (100 = growth as untreated, 0 = no growth, -100 = all killed)
The test system of assay [1] is HCT-15 colon. The settings on record: 10 µM unless noted.
For assay [2], the system named is HT29 colon. Particulars: 10 µM unless noted.
Assay [3] relates to SNB-75 CNS. Particulars: 10 µM unless noted.
Assay [4] concerns SNB-19 CNS. Particulars: 10 µM unless noted.
In assay [5] the test system is U251 CNS. The settings on record: 10 µM unless noted.
The subject of assay [6] is PC-3 prostate. Particulars: 10 µM unless noted.
The subject of assay [7] is SK-MEL-5 melanoma. The settings on record: 10 µM unless noted.
Assay [8] relates to UACC-62 melanoma. Particulars: 10 µM unless noted.
Assay [9] relates to SK-MEL-28 melanoma. The settings on record: 10 µM unless noted.
Assay [10] has as its system EKVX NSCLC. The settings on record: 10 µM unless noted.
Assay [11] has as its system SN12C renal. The settings on record: 10 µM unless noted.
In assay [12] the test system is UO-31 renal. Particulars: 10 µM unless noted.
In assay [13] the test system is TK-10 renal. Particulars: 10 µM unless noted.
Assay [14] has as its system ACHN renal. The settings on record: 10 µM unless noted.
Assay [15] concerns CAKI-1 renal. Particulars: 10 µM.
For assay [16], the system named is A498 renal. The settings on record: 10 µM unless noted.
Assay [17] relates to CCRF-CEM leukemia. The settings on record: 10 µM unless noted.
The subject of assay [18] is MOLT-4 leukemia. Particulars: 10 µM unless noted.
The test system of assay [19] is LOX IMVI melanoma. Particulars: 10 µM unless noted.
Assay [20] relates to SK-MEL-2 melanoma. Particulars: 10 µM unless noted.

Compounds without any hit were thinned out: in the full panel of roughly 83,000, 20% have a hit.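 Method: cells in 96-well plates; compound added at one concentration; 48 h incubation; percent growth measured; values under 10 scored active.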 Values without a mark were called inactive. Calls of active or inactive are those of the source.

For the compound `COc1ccc(NC(=O)[C@H](C)N)cc1C(=O)Nc1cccc(-c2cc(=O)c3c(OC)c(OC)c(OC)cc3o2)c1`, the growth in assay [1] was 49.6%; in assay [2], 69.8%; in assay [3] it was 84.5%; in assay [4], 65.8%; in assay [5], 56.3%; in assay [6], 71.6%. For the same compound, the growth is 57.9% in assay [7]; 63.5% in assay [8]; 88.2% in assay [9]; 81.3% in [10]; 55.4% in [11]; 29.7% in [12]. In addition, the growth was 70.7% in [13]; 54.2% in assay [14]; 49% in [15]; 50.9% in assay [16]; 52.9% in assay [17]; 51.4% in [18].

`CCCCSc1nnc(-c2ccc(-c3ccc(Cl)cc3)nc2C)o1`: the growth was 92.6% in assay [1]; 97.2% in assay [2]; 90.3% in assay [3]; 97.8% in [4]; 104% in [5]; 99.3% in assay [7]. For the same compound, the growth was 84.1% in assay [8]; 101% in assay [19]; 99.9% in assay [9]; 106% in assay [20]; 95.4% in [10]; 98.2% in assay [11]. Moreover, the growth in assay [12] is 93.4%; in [13], 109%; in assay [14], 104%; in assay [15], 95.4%; in assay [16] it was 71%; in assay [17], 99.7%. For the same compound, in assay [18], the growth is 96.3%.

For the compound `COc1cnc2c(c1)C(=O)c1c-2n(CCCn2ccnc2)c(=O)c2cc(OC)c(OC)cc12`, the growth is -53.2% (active) in [1]; -56.1% (active) in assay [2]; 12.4% in [3]; 14.9% in assay [4]; -84.8% (active) in [5]; -54.9% (active) in assay [6]. The growth was -28.4% (active) in assay [7]; -51.5% (active) in assay [19]; 45.5% in assay [9]; -9.94% (active) in assay [10]; 3.73% (active) in assay [11]; -91.4% (active) in [12]. For the same compound, the growth in assay [14] is -36.1% (active); in [15] it was 9.33% (active); in assay [17] it was -2.01% (active).

On to `COc1ccc(-c2oc3cc(O)cc(O)c3c(=O)c2OC)cc1O`, for which the growth in [1] is 33.2%; in [2] it was 57%; in assay [3] it was -24.3% (active); in assay [4], 28.2%; in assay [5], 15.6%; in assay [6] it was 24.1%. Also, the growth was 36.8% in [19]; 13.2% in assay [20]; 38.7% in assay [10]; 26.2% in assay [12]; 52.3% in assay [13]; 34.1% in assay [14]. In addition, the growth in assay [15] was 14.9%; in assay [16] it was -6.41% (active); in assay [17], 2.67% (active); in assay [18], 21.4%.

Take `CC1OC(O[C@@H]2C(O)C(CO)OC(O[C@H]3COC(O[C@H]4CC[C@]5(C)[C@H]6CC[C@]78OC[C@@]9(CC[C@](C)(C=O)C[C@H]97)[C@H](O)C[C@@]8(C)[C@]6(C)CC[C@H]5C4(C)C)[C@@H](OC4OC(CO)[C@@H](O)[C@@H](O)[C@@H]4O)[C@@H]3O)[C@H]2OC2OC[C@@H](O)[C@@H](O)[C@@H]2O)[C@@H](O)[C@@H](O)[C@H]1O` (stereo not given in full): the growth in [1] is 83.7%; in [2], 6.44% (active); in [3] it was -65.2% (active); in assay [4], -49.2% (active); in assay [5], -87.5% (active); in [6] it was -80.5% (active). Also, the growth in [19] is -5.38% (active); in assay [20], -35.2% (active); in [10], 22.2%; in [12], -93.6% (active); in assay [13], 29.5%; in assay [14], -82.2% (active). In addition, the growth was -80.7% (active) in [15], -89.3% (active) in assay [16], 4.93% (active) in assay [17] and -36% (active) in assay [18].

On to `CNC(=O)c1cc(Oc2ccc3nc(NC(=O)c4cccc(C(F)(F)F)c4)sc3c2)ccn1`, for which the growth in [1] is 98.1%; in [2], 106%; in assay [3] it was 90.7%; in assay [4] it was 93.3%; in assay [5], 104%; in assay [7], 101%. Moreover, the growth is 85% in [8]; 99.3% in [19]; 89.8% in assay [9]; 101% in assay [10]; 96% in [11]; 99.1% in assay [12]. The growth was 116% in assay [13]; 102% in assay [14]; 93.6% in assay [15]; 87.3% in assay [16]; 109% in [17]; 107% in assay [18].

On to `C#CCOc1ccc(C(Nc2cc(Cl)ccc2Cl)c2nnnn2C2CCCCC2)cc1` (stereo not given), for which the growth in assay [1] was 86.4%; in assay [2] it was 92.7%; in [3], 95.1%; in assay [4], 86%; in [5] it was 82.7%; in assay [6] it was 76.9%. The growth in [7] is 95.4%; in assay [19], 97.7%; in [20], 95%; in assay [10], -8.05% (active); in assay [11], 91.4%; in [12], 62.5%. Further, the growth in assay [13] was 90.8%; in assay [14], 92%; in assay [15], 44.4%; in assay [17], 85.8%; in assay [18], 68.1%.

Turning to `C=C1C(=O)O[C@@H]2/C=C(/C)C3=CC(=O)[C@@](C)(C[C@H](OC(=O)/C(C)=C\C)[C@@H]12)O3`, the growth in assay [1] is -2.86% (active); in [2], -38.7% (active); in assay [3], 44.4%; in assay [4], 64.4%; in assay [5], 28.8%; in [6] it was 36.6%. In addition, the growth in assay [19] was -44.8% (active); in assay [20] it was -28.5% (active); in [10] it was 21.6%; in assay [12] it was -85.4% (active); in assay [13], -18% (active); in assay [14], -39.1% (active). For the same compound, the growth in assay [15] is 6.13% (active); in assay [16], 59.5%; in assay [17], -14.9% (active); in [18] it was 0.44% (active).
